This is part of a sample that, as a whole, favours compounds with a hit. Of some 79,000 tested, about 15% had one in any assay. Activity calls are given as the source filed them. Rule as the data show it: active = growth inhibition above about 70%; inactive = the rest.
Legend:
[1] = NCI Yeast Anticancer Drug Screen. Data for the mec2-1 strain (AID 157); conditions: S. cerevisiae mec2-1 strain, stronger effect = higher value
How it was run: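 Mutant yeast (mec2-1) grown with compound; growth inhibition relative to vehicle control reported.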

[2] = NCI Yeast Anticancer Drug Screen. Data for the rad14 strain (AID 159);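 also: 0% = growth of vehicle-treated control cultures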; conditions: S. cerevisiae rad14 strain growth inhibition, stronger effect = higher value
How it was run: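 DNA repair-defective yeast, compound-exposed; % growth inhibition derived by comparison with vehicle-treated controls.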

[3] = NCI Yeast Anticancer Drug Screen. Data for the sgs1 mgt1 strain (AID 161);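 also: 0% = growth of cultures given vehicle only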; conditions: S. cerevisiae sgs1 mgt1 strain, stronger effect = higher value
How it was run: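 Percent growth inhibition was derived by comparing compound-exposed mutant yeast with vehicle-exposed cultures. The strain carries alterations in DNA damage repair.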

[4] = NCI Yeast Anticancer Drug Screen. Data for the CLN2oe strain (AID 163);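 also: 0% = growth of vehicle-only control cultures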; conditions: S. cerevisiae CLN2oe strain, stronger effect = higher value
How it was run: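 Compounds are applied to yeast harbouring a defined cell-cycle control change; reduced growth compared with vehicle-treated controls gives the value.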

[5] = NCI Yeast Anticancer Drug Screen. Data for the cln2 rad14 strain (AID 165);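 also: 0% = growth equal to vehicle treated cultures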; conditions: S. cerevisiae cln2 rad14 strain, stronger effect = higher value
How it was run: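 Readout is yeast growth inhibition versus vehicle-treated controls, using a strain with cln2 and rad14 alterations exposed to compound.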

[6] = NCI Yeast Anticancer Drug Screen. Data for the bub3 strain (AID 167); conditions: S. cerevisiae bub3 mutant strain, stronger effect = higher value
How it was run: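 In this screen, a yeast mutant lacking normal mitotic checkpoint function is challenged with compound. Relative growth versus vehicle gives the inhibition value.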

[7] = NCI Yeast Anticancer Drug Screen. Data for the wt2 strain (AID 169);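 also: 0% = growth of vehicle-treated yeast cultures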; conditions: S. cerevisiae wt2 strain growth inhibition, stronger effect = higher value
How it was run: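 Against vehicle-treated controls, the growth of yeast exposed to each compound was compared, and the inhibition was recorded.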

[8] = NCI Yeast Anticancer Drug Screen. Data for the mlh1 strain (AID 171);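 also: 0% = growth of vehicle-treated control cultures of the same strain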; conditions: S. cerevisiae mlh1 strain growth inhibition, stronger effect = higher value
How it was run: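 Measured: yeast growth. Reference: vehicle-treated controls. Organism: strain with a defined alteration affecting DNA damage repair or cell cycle control, treated with compound.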

[9] = NCI Yeast Anticancer Drug Screen. Data for the sgs1 strain (AID 173);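 also: 0% = growth of vehicle-only control cultures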; conditions: S. cerevisiae sgs1 mutant, stronger effect = higher value
How it was run: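 Each compound was added to cultures of the altered yeast strain. Growth was recorded, and inhibition was derived by comparison with vehicle controls.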

[10] = NCI Yeast Anticancer Drug Screen. Data for the mlh1 rad18 strain (AID 175); conditions: S. cerevisiae mlh1 rad18 strain growth inhibition, stronger effect = higher value
How it was run: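 Genetically defined yeast (DNA repair-deficient) exposed to compounds; growth inhibition determined relative to vehicle.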

[11] = NCI Yeast Anticancer Drug Screen. Data for the rad18 strain (AID 177); conditions: S. cerevisiae rad18 mutant growth inhibition, stronger effect = higher value
How it was run: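 Vehicle-treated cultures served as the baseline for scoring compound-induced growth inhibition in DNA-repair-mutant yeast.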

[12] = NCI Yeast Anticancer Drug Screen. Data for the rad52 strain (AID 147);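 also: 0% = growth of vehicle-treated control cultures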; conditions: S. cerevisiae rad52 mutant growth inhibition, stronger effect = higher value
How it was run: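 The repair-mutant yeast strain was incubated with compounds, then growth was read and inhibition derived relative to vehicle.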

[13] = NCI Yeast Anticancer Drug Screen. Data for the wt1 strain (AID 149);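 also: 0% = growth of vehicle-treated wt1 cultures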; conditions: S. cerevisiae wt1 strain (SPY 50644) growth inhibition, stronger effect = higher value
How it was run: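 wt1 strain grown with compound or vehicle; inhibition taken from the growth difference.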

[14] = NCI Yeast Anticancer Drug Screen. Data for the rad50EPP+ strain (AID 151);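 also: 0% = growth of vehicle-treated control cultures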; conditions: S. cerevisiae rad50 mutant strain, stronger effect = higher value
How it was run: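 Vehicle-normalised growth inhibition; rad50EPP+ yeast strain, altered in DNA damage repair, compound-treated.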

[15] = NCI Yeast Anticancer Drug Screen. Data for the mgt1 strain (AID 153); conditions: S. cerevisiae mgt1 mutant growth inhibition, stronger effect = higher value
How it was run: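 Vehicle-normalized growth inhibition is determined in mgt1 yeast, a strain selected for a defined alteration in DNA repair or cell cycle control.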

[16] = NCI Yeast Anticancer Drug Screen. Data for the rad50 strain (AID 155);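 also: 0% = growth of vehicle-only cultures of the same strain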; conditions: S. cerevisiae rad50 strain growth inhibition, stronger effect = higher value
How it was run: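 DNA repair mutant yeast, compound exposure, growth read-out; inhibition is taken relative to vehicle.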

[17] = at 5.0 µM (retest, dose inferred, filed as 0.5)
[18] = at 50.0 µM (retest, dose inferred, filed as 5.0)

Measured: growth inhibition

COc1ccc2nc3cccc([N+](=O)[O-])c3c(NCCNCCO)c2c1
inactive: [1]; [17] 1% | [4]; at 1.2 µM -5% | [4]; at 3.7 µM -8% | [4]; at 11.0 µM -5% | [4]; at 33.0 µM 32% | [6]; at 1.2 µM -11% | [6]; at 3.7 µM -17% | [6]; [17] -31% | [6]; at 11.0 µM -11% | [6]; at 33.0 µM 36% | [6]; at 50.0 µM 67.7% | [7]; at 1.2 µM -2% | [7]; at 3.7 µM -1% | [7]; at 11.0 µM 4% | [7]; at 33.0 µM 35% | [8]; at 1.2 µM 1% | [8]; at 3.7 µM 21% | [8]; at 11.0 µM 50% | [10]; [17] 67%
active: [1]; at 11.0 µM 95% | [1]; at 33.0 µM 96% | [1]; [18] 96% | [1]; at 50.0 µM 89.3% | [1]; at 100.0 µM 97% | [2]; at 1.2 µM 90% | [2]; at 3.7 µM 97% | [2]; at 11.0 µM 99% | [2]; at 33.0 µM 99% | [2]; at 100.0 µM 98% | [3]; [17] 78% | [3]; [18] 94% | [3]; at 50.0 µM 78.2% | [4]; at 100.0 µM 90% | [5]; [17] 81% | [5]; [18] 98% | [5]; at 50.0 µM 86.8% | [6]; [18] 90% | [6]; at 100.0 µM 96% | [7]; at 100.0 µM 94% | [8]; at 33.0 µM 80% | [8]; at 100.0 µM 88% | [9]; at 1.2 µM 80% | [9]; at 3.7 µM 89% | [9]; at 11.0 µM 93% | [9]; at 33.0 µM 95% | [9]; at 100.0 µM 95% | [10]; [18] 98% | [10]; at 50.0 µM 78.2% | [11]; at 1.2 µM 95% | [11]; at 3.7 µM 96% | [11]; at 11.0 µM 96% | [11]; at 33.0 µM 95% | [11]; at 100.0 µM 95%

CC(C)OP(=O)(OC(C)C)/C(Cl)=N/Nc1ccc([N+](=O)[O-])cc1
inactive: [12]; at 1.2 µM -10% | [12]; at 3.7 µM -6% | [12]; at 11.0 µM 52% | [13]; at 1.2 µM -10% | [13]; at 3.7 µM -10% | [13]; at 11.0 µM 19% | [13]; at 33.0 µM 38% | [14]; at 1.2 µM 25% | [14]; at 3.7 µM 50% | [15]; at 1.2 µM -21% | [15]; at 3.7 µM -29% | [15]; at 11.0 µM 16% | [16]; at 1.2 µM -10% | [16]; at 3.7 µM -21% | [16]; [17] 19% | [16]; at 11.0 µM 61% | [1]; at 1.2 µM -5% | [1]; at 3.7 µM -3% | [1]; [17] 13% | [1]; at 11.0 µM 52% | [2]; at 1.2 µM -8% | [2]; at 3.7 µM 6% | [2]; at 11.0 µM 24% | [2]; at 33.0 µM 34% | [3]; [17] 6% | [4]; at 1.2 µM 18% | [4]; at 3.7 µM 20% | [5]; [17] 28% | [6]; at 1.2 µM -4% | [6]; at 3.7 µM 3% | [6]; [17] 29% | [7]; at 1.2 µM 3% | [7]; at 3.7 µM 5% | [7]; at 11.0 µM 39% | [8]; at 1.2 µM 13% | [8]; at 3.7 µM 23% | [9]; at 1.2 µM 28% | [9]; at 3.7 µM 23% | [10]; [17] 47% | [11]; at 1.2 µM 29% | [11]; at 3.7 µM 28%
active: [12]; at 33.0 µM 90% | [12]; at 100.0 µM 95% | [13]; at 100.0 µM 85% | [14]; at 11.0 µM 93% | [14]; at 33.0 µM 96% | [14]; at 100.0 µM 96% | [15]; at 33.0 µM 78% | [15]; at 100.0 µM 94% | [16]; at 33.0 µM 93% | [16]; [18] 95% | [16]; at 50.0 µM 88.7% | [16]; at 100.0 µM 94% | [1]; at 33.0 µM 81% | [1]; [18] 80% | [1]; at 50.0 µM 81% | [1]; at 100.0 µM 90% | [2]; at 100.0 µM 80% | [3]; [18] 74% | [3]; at 50.0 µM 90.8% | [4]; at 11.0 µM 79% | [4]; at 33.0 µM 95% | [4]; at 100.0 µM 96% | [5]; [18] 80% | [5]; at 50.0 µM 89.2% | [6]; at 11.0 µM 86% | [6]; at 33.0 µM 95% | [6]; [18] 95% | [6]; at 50.0 µM 91.6% | [6]; at 100.0 µM 95% | [7]; at 33.0 µM 71% | [7]; at 100.0 µM 93% | [8]; at 11.0 µM 86% | [8]; at 33.0 µM 96% | [8]; at 100.0 µM 94% | [9]; at 11.0 µM 94% | [9]; at 33.0 µM 97% | [9]; at 100.0 µM 98% | [10]; [18] 97% | [10]; at 50.0 µM 87.3% | [11]; at 11.0 µM 85% | [11]; at 33.0 µM 96% | [11]; at 100.0 µM 96%

CC(/C=C/c1ccc([N+](=O)[O-])o1)=N/N1CC(CN2CCOCC2)OC1=O (centres undefined)
inactive: [12]; at 1.2 µM -5% | [12]; at 3.7 µM 5% | [12]; at 11.0 µM 48% | [13]; at 1.2 µM 2% | [13]; at 3.7 µM 11% | [13]; at 11.0 µM 36% | [13]; at 33.0 µM 66% | [14]; at 1.2 µM -4% | [14]; at 3.7 µM 4% | [14]; at 11.0 µM 34% | [14]; at 33.0 µM 58% | [15]; at 1.2 µM -2% | [15]; at 3.7 µM -4% | [15]; at 11.0 µM 12% | [15]; at 33.0 µM 30% | [16]; at 1.2 µM -9% | [16]; at 3.7 µM -6% | [16]; [17] 9% | [16]; at 11.0 µM 35% | [1]; at 1.2 µM 2% | [1]; at 3.7 µM 0% | [1]; [17] 7% | [1]; at 11.0 µM 1% | [1]; at 33.0 µM 29% | [1]; at 50.0 µM 55.6% | [2]; at 1.2 µM 4% | [2]; at 3.7 µM 10% | [2]; at 11.0 µM 55% | [3]; [17] 22% | [4]; at 1.2 µM -9% | [4]; at 3.7 µM -9% | [4]; at 11.0 µM -2% | [4]; at 33.0 µM 44% | [5]; [17] 6% | [5]; at 50.0 µM 53.5% | [6]; at 1.2 µM -6% | [6]; at 3.7 µM -3% | [6]; [17] 3% | [6]; at 11.0 µM 2% | [6]; at 33.0 µM 27% | [6]; at 50.0 µM 41.8% | [7]; at 1.2 µM -3% | [7]; at 3.7 µM 11% | [7]; at 11.0 µM 49% | [8]; at 1.2 µM -14% | [8]; at 3.7 µM -6% | [8]; at 11.0 µM -2% | [8]; at 33.0 µM 42% | [9]; at 1.2 µM -8% | [9]; at 3.7 µM 3% | [9]; at 11.0 µM 69% | [10]; [17] 63% | [11]; at 1.2 µM 24%
active: [12]; at 33.0 µM 94% | [12]; at 100.0 µM 98% | [13]; at 100.0 µM 96% | [14]; at 100.0 µM 76% | [15]; at 100.0 µM 85% | [16]; at 33.0 µM 90% | [16]; [18] 90% | [16]; at 50.0 µM 91.8% | [16]; at 100.0 µM 97% | [1]; [18] 90% | [1]; at 100.0 µM 94% | [2]; at 33.0 µM 90% | [2]; at 100.0 µM 99% | [3]; [18] 93% | [3]; at 50.0 µM 91.3% | [4]; at 100.0 µM 90% | [5]; [18] 90% | [6]; [18] 87% | [6]; at 100.0 µM 94% | [7]; at 33.0 µM 79% | [7]; at 100.0 µM 98% | [8]; at 100.0 µM 91% | [9]; at 33.0 µM 93% | [9]; at 100.0 µM 97% | [10]; [18] 95% | [10]; at 50.0 µM 93.5% | [11]; at 3.7 µM 89% | [11]; at 11.0 µM 97% | [11]; at 33.0 µM 97% | [11]; at 100.0 µM 98%

— PubChem BioAssay (NCI)
